Experimental data from PubChem BioAssay (NCATS).
Values joined by “and” are separate entries in the source; they are usually repeats but may differ in a detail not shown here. Identical values can stand only once. Records with an inconclusive call do not appear. Active and inactive are the calls of the source. Unless noted, calls follow the shape of the dose curve; as a rule, active = well fitted curve in the direction sought with a large enough effect; inconclusive = small, poorly fitted or top-dose-only effect, or another doubt; inactive = no such curve, though single readings can be large; an effect the other way counts as inactive or inconclusive.

Key:
[1] = Cell Viability - BJ (AID 421; calls by dose curve;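 also: potency is read from the fitted curve at half-maximal effect; cells exposed to compound for 40 hours at 37 °C before readout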); conditions: BJ fibroblast viability, qHTS
Summary of the method: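 Cytotoxicity in human BJ foreskin fibroblasts is scored as loss of cellular ATP after a 40-hour exposure, measured by luciferase luminescence. Controls are DMSO and 100 uM tamoxifen.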

[2] = Cell Viability - Jurkat (AID 426;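 active = dose-dependent loss of cell ATP signal giving a full or clear fitted curve, ranked by lower potency value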;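 also: potency is read from the fitted curve at half-maximal effect; cells exposed to compound for 40 hours at 37 °C before ATP read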); conditions: qHTS
Summary of the method: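 Seed 5000 Jurkat E6-1 cells/well; add compound; incubate 40 hr at 37 °C; add CellTiter-Glo; wait 20 min at room temperature; read luminescence. Fit concentration-response with Hill equation for AC50.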

[3] = Cell Viability - Hek293 (AID 427;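 active = compounds whose dose-response curve shows a full or clear partial loss of cell viability, called from curve shape rather than a numeric limit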;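 also: potency is read from the fitted curve at half-maximal effect; cells exposed to compound for 40 hours at 37 °C before reading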); conditions: qHTS
Summary of the method: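 qHTS, human embryonic kidney (adenovirus-transformed) cells; 40 hr cpd, 37 °C; CellTiter-Glo ATP luminescence. Norm: DMSO = 0, 100 uM tamoxifen = 100% inhibition. Hill-fit AC50.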

[4] = Cell Viability - HepG2 (AID 433; calls by dose curve;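 also: potency is read from the fitted curve at half-maximal effect; potency for ATP loss meaning cytotoxicity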); conditions: qHTS
Summary of the method: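 Cytotoxicity is scored as loss of intracellular ATP in HepG2 cells exposed to compounds for 40 h. Concentration-response curves, normalized to DMSO and 100 uM tamoxifen, give AC50 values.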

[5] = Cell Viability - MRC5 (AID 434; calls by dose curve;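 also: potency is read from the fitted curve at half-maximal effect; cells exposed to compound for 40 hours at 37 °C; potency reflects cytotoxicity seen as loss of intracellular ATP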); conditions: MRC5 lung fibroblast viability, qHTS
Summary of the method: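 qHTS cytotoxicity in human lung fibroblast MRC5 cells; 40 hr treatment, 37 °C; cellular ATP by luciferase luminescence; DMSO = 0%, 100 uM tamoxifen = 100% inhibition; Hill-fit AC50.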

[6] = Cell Viability - Mesenchymal (AID 546); conditions: mesenchymal cells viability, qHTS; series mostly up to 91.7 µM;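 also: cells exposed to compound for 40 hours before reading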
Summary of the method: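 AC50 values reflect the drop in intracellular ATP in a human kidney mesenchymal line derived from normal glomeruli. Treatment lasts 40 hr at 37 °C in complete medium, and the signal comes from CellTiter-Glo luminescence.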

[7] = Cellular Toxicity (caspase-3) HepG2 (AID 654); conditions: HepG2 caspase-3 activation, luminescence, 0% = DMSO only, 100% = tamoxifen; series mostly up to 92.2 µM;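 also: cells exposed to compound for 16 hours before reading; 0% = DMSO alone and 100% = caspase signal from 100 µM tamoxifen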
Summary of the method: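 qHTS, HepG2, 1500 cells/well, complete medium; cpd 16 h 37 °C; Caspase-Glo 3/7, 20 min RT; lum. Norm: DMSO vs 100 uM tamoxifen; AC50 Hill fit.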

[8] = Cellular Toxicity (caspase-3) HUV-EC-C (AID 656); conditions: HUV-EC-C cells, caspase-3 activation (apoptosis), vehicle = 0, 100 µM tamoxifen = 100%; series mostly up to 92.2 µM;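 also: cells exposed to compound for 16 h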
Summary of the method: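 Read-out: luminescence proportional to caspase 3/7 activity, measured 20 min after adding Caspase-Glo 3/7 reagent. Cells (HUV-EC-C) had received compound for 16 hr at 37°C. Increases relative to DMSO and 100 uM tamoxifen gave concentration-response AC50 values.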

[9] = Cellular Toxicity (caspase-3) BJ (AID 658); conditions: BJ fibroblasts, luminescence, normalized: DMSO 0%, staurosporine 100%; series mostly up to 91.7 µM;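 also: cells exposed to compound for 16 hours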
Summary of the method: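 Readout: Caspase-Glo 3/7 luminescence increase in BJ cells after 16 hr treatment at 37 °C. Staurosporine and tamoxifen served as positive controls; AC50 values came from Hill modelling of data normalized to DMSO and 10 uM staurosporine.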

[10] = Cellular Toxicity (caspase-3) MRC-5 (AID 659); conditions: MRC-5 cells, luminescence, normalized: DMSO 0%, 10 µM staurosporine 100%; series mostly up to 91.7 µM;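 also: cells exposed to compound for 16 h at 37 °C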
Summary of the method: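 Concentration-dependent caspase 3/7 activation is measured in human normal lung fibroblasts (MRC-5) following 16-hour treatment. AC50 values come from standard Hill-equation modeling of luminescence normalized to DMSO and 10 uM staurosporine.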

[11] = Cellular Toxicity (caspase-3) SK-N-SH (AID 661); conditions: SK-N-SH caspase-3 activation, qHTS; series mostly up to 91.7 µM;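 also: cells exposed to compound for 16 hours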
Summary of the method: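 Caspase 3/7 activation is measured as a luminescence increase from aminoluciferin released by substrate cleavage in SK-N-SH cells after 16 hr compound treatment; values are AC50 from concentration-response curves.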

[12] = Cellular Toxicity (caspase-3) Hek293 (AID 664); conditions: HEK293 caspase-3 activation, DMSO = 0%, 100 µM tamoxifen = 100%; at 92.2 µM (top of the series);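 also: cells exposed to compound for 16 h at 37 °C before readout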
Summary of the method: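 Activation of caspase-3/7 is measured as increased luminescence from cleaved peptide-aminoluciferin substrate in HEK293 cells treated 16 hours at 37 °C. AC50 values come from Hill-equation fits of concentration-response data.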

[13] = MultiTox-Fluor Cytotoxicity Assay - LYMP1-001 - Dead Cells (AID 946); conditions: LYMP1-001 lymphoblastoid cells, dead-cell protease fluorescence; series mostly up to 92.2 µM;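 also: cells exposed to compound for 16 h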
Summary of the method: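 Seed 2500 LYMP1-001 cells/well, incubate 5 hr at 37 C; add compound, 16 hr at 37 C; add MultiTox-Fluor reagent, 60 min RT; read dead-cell fluorescence Ex/Em=485/520. Normalize to DMSO and 15 uM tetraoctylammonium bromide.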

[14] = Cell Viability - LYMP1-002 - Assay at 16 hr (AID 948); conditions: LYMP1-002 lymphoblastoid cell viability; series mostly up to 92.2 µM;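 also: 0% = DMSO alone and full effect = 92 µM tetraoctylammonium bromide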
Summary of the method: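 Acute cytotoxicity is scored as a concentration-dependent fall in intracellular ATP in a human lymphoblastoid line (LYMP1-002) after 16 hr compound exposure at 37 C, measured by luciferase luminescence.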

[15] = MultiTox-Fluor Cytotoxicity Assay - LYMP1-002 - Live Cells (AID 955); conditions: LYMP1-002 lymphoblastoid live-cell protease fluorescence viability; series mostly up to 46.1 µM;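 also: cells exposed to compound for 16 hours; % is scaled to controls: 0 for no effect and ±100 for the full control effect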
Summary of the method: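 Cytotoxicity in the human lymphoblastoid line LYMP1-002 is measured as loss of live-cell protease activity after 16 h treatment in complete culture medium. AC50 is derived from Hill-equation fits of qHTS concentration-response data.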

[16] = MultiTox-Fluor Cytotoxicity Assay - LYMP1-003 - Dead Cells (AID 961); conditions: LYMP1-003 lymphoblastoid cells, dead-cell protease fluorescence; series mostly up to 92.2 µM;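 also: cells exposed to compound for 16 h at 37 °C; nearly all actives have a fitted effect of over 70% in size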
Summary of the method: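 LYMP1-003 lymphoblastoid, 2500 cells/well, 5 hr settle then 16 hr cpd at 37 C; MultiTox-Fluor reagent 60 min RT; Ex/Em 485/520 dead-cell signal; norm. DMSO = 0%, 15 uM tetraoctylammonium bromide = 100%; Hill AC50.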

[17] = Cell Viability - LYMP2-016 (AID 984); conditions: LYMP2-016 lymphoblastoid cell viability, qHTS; series mostly up to 92.2 µM;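 also: cells exposed to compound for 24 hours at 37 °C; % is scaled to controls: 0 for no effect and ±100 for the full control effect; nearly all actives have a fitted effect of over 55% in size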
Summary of the method: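 Acute toxicity in a Coriell human lymphoblastoid line is scored as loss of intracellular ATP over 24 h of treatment in complete medium. CellTiter-Glo signal is fitted across concentrations with the Hill equation to give AC50.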

[18] = Cell Viability - LYMP2-026 (AID 989); conditions: LYMP2-026 lymphoblastoid cell viability, qHTS; series mostly up to 92.2 µM;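 also: cells exposed to compound for 24 h at 37 °C; % is scaled to controls: 0 for no effect and ±100 for the full control effect; nearly all actives have a fitted effect of over 50% in size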
Summary of the method: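 Concentration-dependent loss of intracellular ATP in human lymphoblastoid cells after 24 hr at 37 C, quantified by luciferase luminescence. AC50 derived from standard Hill equation.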

[19] = qHTS Assay for Identification of Small Molecule Inducers of Hypoxia Response (AID 2120; active = well fitted curve in the direction sought with a large enough effect in the signal ratio, with a control signal flat, not every such curve was filed as active; the % refers to the signal ratio; also: 0% is about no effect); conditions: hypoxia response reporter cells, beta-lactamase ratio readout; series mostly up to 104 µM
Summary of the method: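 Induction of beta-lactamase reporter activity was measured in CellSensor HRE-bla ME-180 cells after 17 h compound treatment at 37 degrees C, using CCF4 substrate and the 460nm/530nm emission ratio to derive AC50 values.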

[20] = target: Peroxisome proliferator-activated receptor alpha (Homo sapiens) (UniProt Q07869); test: qHTS assay for small molecule agonists of the peroxisome proliferator-activated receptor alpha (PPARalpha) signaling pathway (AID 651778); conditions: PathHunter PPARalpha complementation, chemiluminescence, 6 h; hits give high values; also: % of control where 0% means no effect
Summary of the method: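 Chemiluminescence from complemented enzyme reported PPARalpha activation in cells after 6 hr of compound treatment at 37 C. The detection reagent was incubated for 60 min at room temperature, and compounds were scored as agonists.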

Sequence of Peroxisome proliferator-activated receptor alpha (Homo sapiens) (Q07869 whole entry, looked up): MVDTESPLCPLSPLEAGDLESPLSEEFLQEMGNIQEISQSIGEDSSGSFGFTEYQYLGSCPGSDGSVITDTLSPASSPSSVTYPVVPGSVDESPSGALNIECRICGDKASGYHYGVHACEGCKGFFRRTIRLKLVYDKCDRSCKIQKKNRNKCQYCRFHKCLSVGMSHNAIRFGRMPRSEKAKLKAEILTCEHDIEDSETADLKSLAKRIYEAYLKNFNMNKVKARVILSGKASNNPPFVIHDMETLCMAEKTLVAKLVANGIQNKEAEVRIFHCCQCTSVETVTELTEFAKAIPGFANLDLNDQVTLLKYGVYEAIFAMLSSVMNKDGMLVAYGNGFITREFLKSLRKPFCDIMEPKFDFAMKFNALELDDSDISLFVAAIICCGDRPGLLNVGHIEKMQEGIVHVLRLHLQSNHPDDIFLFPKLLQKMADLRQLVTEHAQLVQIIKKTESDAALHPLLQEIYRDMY

O=C(Cc1ccccc1)OCc1ccccc1
inactive: Potency [1] > 92 µM | Potency [2] > 92 µM | Potency [3] > 92 µM | Potency [4] > 92 µM | Potency [5] > 92 µM | Potency [6] | outcome [7] | outcome [8] | outcome [9] | outcome [10] | Potency [11] | caspase-3 activation [12] 2.6% | outcome [13] | outcome [14] | outcome [15] | Potency [16] | Potency [17] | Potency [18] | Potency [19] | max response [20] 0.258%

CC(C)(C)c1ccccc1O
inactive: Potency [1] > 92 µM | Potency [2] > 92 µM | Potency [3] > 92 µM | Potency [4] > 92 µM | Potency [5] > 92 µM | Potency [6] | outcome [7] | outcome [8] | outcome [9] | outcome [10] | Potency [11] | caspase-3 activation [12] -1.2% | outcome [13] | outcome [14] | outcome [15] | Potency [16] | Potency [17] | Potency [18] | Potency [19] | max response [20] -7.23% and -1.41%

CCCCCOC(=O)c1ccccc1C(=O)OCCCCC
inactive: Potency [1] > 92 µM | Potency [2] > 92 µM | Potency [3] > 92 µM | Potency [4] > 92 µM | Potency [5] > 92 µM | Potency [6] | outcome [7] | outcome [8] | outcome [9] | outcome [10] | Potency [11] | caspase-3 activation [12] 3.92% | outcome [13] | outcome [14] | outcome [15] | Potency [16] | Potency [17] | Potency [18] | Potency [19] | max response [20] -4.34% and -0.557%

C=CC=O
inactive: Potency [1] > 92 µM | Potency [2] > 92 µM | Potency [3] > 92 µM | Potency [4] > 92 µM | Potency [5] > 92 µM | Potency [6] | outcome [7] | outcome [8] | outcome [9] | outcome [10] | Potency [11] | caspase-3 activation [12] 0.46% | outcome [13] | outcome [14] | outcome [15] | Potency [16] | Potency [17] | Potency [18] | Potency [19] | max response [20] -5.14%

O=[N+]([O-])c1ccc(Cl)cc1
inactive: Potency [1] > 92 µM | Potency [2] > 92 µM | Potency [3] > 92 µM | Potency [4] > 92 µM | Potency [5] > 92 µM | Potency [6] | outcome [7] | outcome [8] | outcome [9] | outcome [10] | Potency [11] | caspase-3 activation [12] -0.181% | outcome [13] | outcome [14] | outcome [15] | Potency [16] | Potency [17] | Potency [18] | Potency [19] | max response [20] -4.31% and 0.471%

ClCCBr
inactive: Potency [1] > 92 µM | Potency [2] > 92 µM | Potency [3] > 92 µM | Potency [4] > 92 µM | Potency [5] > 92 µM | Potency [6] | outcome [7] | outcome [8] | outcome [9] | outcome [10] | Potency [11] | caspase-3 activation [12] -0.69% | outcome [13] | outcome [14] | outcome [15] | Potency [16] | Potency [17] | Potency [18] | Potency [19] | max response [20] 0.115%

CCC/C=N/O
inactive: Potency [1] > 92 µM | Potency [2] > 92 µM | Potency [3] > 92 µM | Potency [4] > 92 µM | Potency [5] > 92 µM | Potency [6] | outcome [7] | outcome [8] | outcome [9] | outcome [10] | Potency [11] | caspase-3 activation [12] -0.0645% | outcome [13] | outcome [14] | outcome [15] | Potency [16] | Potency [17] | Potency [18] | Potency [19] | max response [20] -3.79%

O=C(O)C(Cl)(Cl)Br
inactive: Potency [1] > 92 µM | Potency [2] > 92 µM | Potency [3] > 92 µM | Potency [4] > 92 µM | Potency [5] > 92 µM | Potency [6] | outcome [7] | outcome [8] | outcome [9] | outcome [10] | Potency [11] | caspase-3 activation [12] 1.91% | outcome [13] | outcome [14] | outcome [15] | Potency [16] | Potency [17] | Potency [18] | Potency [19] | max response [20] -5.37%
